In PubChem BioAssay (NCI):
Compounds without any hit were thinned out: in the full panel of roughly 79,000, 15% have a hit. Calls of active or inactive are those of the source. Rule as the data show it: active = growth inhibition above about 70%; inactive = the rest. Where a SMILES comes first, the peptide text is derived from it.

How the values were obtained:
[1] = NCI Yeast Anticancer Drug Screen. Data for the rad50 strain (AID 155);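 also: 0% = growth of vehicle-only cultures of the same strain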; settings: S. cerevisiae rad50 strain growth inhibition; at 50.0 µM; hits give high values
In short: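 DNA repair mutant yeast, compound exposure, growth read-out; inhibition is taken relative to vehicle.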

[2] = NCI Yeast Anticancer Drug Screen. Data for the mec2-1 strain (AID 157); settings: S. cerevisiae mec2-1 strain, at 50.0 µM, hits give high values
In short: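 Growth inhibition is read against vehicle-treated controls after compound exposure of the mec2-1 yeast strain, which is defective in DNA damage repair or cell cycle control.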

[3] = NCI Yeast Anticancer Drug Screen. Data for the sgs1 mgt1 strain (AID 161);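 also: 0% = growth of cultures given vehicle only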; settings: S. cerevisiae sgs1 mgt1 strain, at 50.0 µM, hits give high values
In short: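 Compounds are added to genetically altered yeast, and growth is compared with cultures given vehicle alone to give percent inhibition.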

[4] = NCI Yeast Anticancer Drug Screen. Data for the cln2 rad14 strain (AID 165);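 also: 0% = growth equal to vehicle treated cultures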; settings: S. cerevisiae cln2 rad14 strain, at 50.0 µM, hits give high values
In short: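 Growth inhibition, relative to vehicle-treated controls, is the read-out. The test organism is a yeast strain with defined genetic alterations, cln2 rad14.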

[5] = NCI Yeast Anticancer Drug Screen. Data for the bub3 strain (AID 167); settings: S. cerevisiae bub3 mutant strain, at 50.0 µM, hits give high values
In short: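 In this screen, a yeast mutant lacking normal mitotic checkpoint function is challenged with compound. Relative growth versus vehicle gives the inhibition value.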

[6] = NCI Yeast Anticancer Drug Screen. Data for the mlh1 rad18 strain (AID 175); settings: S. cerevisiae mlh1 rad18 strain growth inhibition; at 50.0 µM; hits give high values
In short: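 Cells of a genetically altered yeast strain, deficient in DNA damage repair, were treated with compound. Their growth was then compared with that of vehicle-treated cultures to give inhibition.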

Measured: growth inhibition

CCCCNC(=O)c1cc2c(cc1Cl)Sc1nccn1S2(=O)=O
inactive: [1] -1.1% | [2] -0.3% | [3] 1.35% | [4] 9.2% | [5] 43.9% | [6] 28.6%

CO[C@@H]1[C@@H](O)c2ccccc2N1C(C)=O
inactive: [1] 13.4% | [2] 1.9% | [3] -4% | [4] 8.15% | [5] 3.25% | [6] 20.1%

CC(=O)Oc1ccccc1Cl
inactive: [1] 18.1% | [2] 31.5% | [3] 25.9% | [4] 13.3% | [5] 19.1% | [6] 16.8%

OCCCCCCN=Cc1ccccc1O.OCCCCCCN=Cc1ccccc1O.[Cu]
inactive: [1] 47.9% | [2] -1.2% | [4] -48.2% | [5] 4.25% | [6] 14.8%
active: [3] 72.2%

CCCCNc1nc2ccccc2c2c1ncn2CC(C)C
inactive: [1] -7.4% | [2] 34.5% | [3] 14.1% | [4] 23.5% | [5] 46.5% | [6] 30.3%

CC(=O)Nc1ccccc1C
inactive: [1] 11.9% | [2] -7.1% | [3] -0.55% | [4] -5.65% | [5] 5.2% | [6] 3.05%

CCCCCCCCNC(=O)c1ccccc1C(=O)O
inactive: [1] 1.6% | [2] 14.9% | [3] 51.2% | [4] -32.8% | [5] 44.6% | [6] 13.4%

CCNC(=O)NC(=O)C(C)(C)Oc1ccc(Cl)cc1
inactive: [1] -8.4% | [2] 10.4% | [3] 7.4% | [4] 12.5% | [5] 12.4% | [6] 18.8%

CC(=O)c1cc2c(cc1C)C(C)CCC2(C)C (configuration not stated)
inactive: [1] -7% | [2] -29.4% | [3] -9.6% | [4] -6.1% | [5] 1.9% | [6] -22.5%

Nc1ncnc2c1cnn2-c1ccc(Cl)cc1
inactive: [1] 42% | [2] 9.15% | [3] 62.6% | [4] -7.2% | [5] 23.8% | [6] 48%

CN(C)c1ccc(C2c3c(oc4ccccc4c3=O)Oc3oc4ccccc4c(=O)c32)cc1
inactive: [1] 3.8% | [2] -0.15% | [3] -9.85% | [4] 5.4% | [5] 0.35% | [6] -17.5%

Clc1ccc(Cl)c(N=Nc2cc3c4c(c2)CCN4CCC3)c1
inactive: [1] -34% | [2] -35.1% | [3] -15.2% | [4] -16.3% | [5] -10.8% | [6] -18.8%

COc1cccc(NC(=S)NNC(=S)NNc2ccccc2)c1
active: [3] 70.3%
inactive: [1] 59.4% | [2] 60.2% | [4] 43% | [5] 65.2% | [6] 63.6%

CCCCCCN1CCc2c(C)c(C#N)c3nc4ccccc4n3c21
inactive: [1] -8.45% | [2] -8.05% | [3] -0.95% | [4] 10.9% | [5] 19.1% | [6] 21.8%

CC(C)CC(NC(=O)C(NC(=O)C(N)C(C)O)C(C)C)C(=O)O (stereo not drawn) (H-Thr-Val-Leu-OH; configuration not given here)
inactive: [1] 5.9% | [2] 3.1% | [3] 3.5% | [4] 5.95% | [5] 4.75% | [6] -1.5%

CC(=O)OCC1OC(OC(C)=O)C(Nc2ncnc3nc[nH]c23)C(OC(C)=O)C1OC(C)=O (configuration not stated)
inactive: [1] 28.1% | [2] 23.9% | [3] 49.9% | [4] 11.6% | [5] 16.5% | [6] 37.8%

O=Cc1c(CO)cc(O)c(O)c1O
inactive: [1] -12.4% | [2] -0.1% | [3] 16.1% | [4] -30.6% | [5] 2.9% | [6] 6.55%

CN(C)c1ccc(C(=O)c2ccc([N+](=O)[O-])cc2)cc1
inactive: [1] -1.6% | [2] -10% | [3] 0.5% | [4] 6.3% | [5] -4.95% | [6] -8.25%

Cc1cc2c3c(nc2c2cc[nH]c(C)c12)CCCC3
active: [1] 88.2% | [2] 92% | [3] 92% | [4] 91.7% | [5] 90.8% | [6] 91%

CCCCCCCC/C=C\CCCCCCC(F)C(=O)O (configuration not stated)
inactive: [1] 25.4% | [2] 4.55% | [3] 16.2% | [4] 6.1% | [5] -11.8% | [6] -43%

O=C(O)CC(NC(=O)C(CC(=O)OCc1ccccc1)NC(=O)OCc1ccccc1)C(=O)OCc1ccccc1 (configuration not stated)
inactive: [1] 44.5% | [2] 20.6% | [3] 27.4% | [4] 24.4% | [5] -5.8% | [6] 36.6%

O=C(c1ccccc1)N(C(=O)c1ccccc1)c1cccc[n+]1[O-]
inactive: [1] 4.4% | [2] -2.25% | [3] -1.75% | [4] -12.2% | [5] -10.2% | [6] -4%

NC(=O)COc1c(Br)cc(Br)cc1Br
inactive: [1] -1.55% | [2] 6.65% | [3] -12.1% | [4] -3.75% | [5] -21.4% | [6] -25.4%

CCOC(=O)C1Oc2ccccc2OC1C (configuration not stated)
inactive: [1] 24.5% | [2] -15.7% | [3] 9.45% | [4] 12.9% | [5] 16.3% | [6] 3.85%

CCC(=O)C(C)C1=Nc2nnc(CCCCCCCc3nnc4n3C(=O)C(C(C)C(=O)CC)=N4)n2C1=O (configuration not stated)
inactive: [1] -13.7% | [2] 12.3% | [3] 11.8% | [4] -7.4% | [5] -3.05% | [6] -4.35%

Cc1cc(N)ccc1N=Nc1ccc(S(=O)(=O)CCOS(=O)(=O)O)cc1
inactive: [1] 10.9% | [2] -7.5% | [3] -6.8% | [4] -4.65% | [5] -37.1% | [6] -74.7%

CCC1=CC(C(O)CC(C)C)C(C)(Cc2ccc(CC)cn2)NC1c1ccccc1 (configuration not stated)
inactive: [1] 24.9% | [2] 14.8% | [3] 40.2% | [4] 11.9% | [5] 54.1% | [6] 50.3%

CN1CCN(C(=S)N(C(=O)c2ccc(Cl)cc2)c2ccccc2)CC1
inactive: [1] -49.2% | [2] -36.5% | [3] -20.6% | [4] -6.8% | [5] 4.65% | [6] -7.25%

CCN(CC)c1ccc(/C=C(\C)c2nc3ccc(Cl)cc3[nH]2)cc1
inactive: [1] -5.35% | [2] 6.6% | [3] 4.5% | [4] 7% | [5] -5.95% | [6] -4.75%

c1cnn([B-]2(n3cccn3)n3ccc[n+]3[B-](n3cccn3)(n3cccn3)n3ccc[n+]32)c1
inactive: [1] 0.85% | [2] -11.6% | [3] 9.2% | [4] -8.85% | [5] 14.1% | [6] -4.05%

CC(C)CCCC(C)CCCC(C)CCCC(C)CC(=O)O (configuration not stated)
inactive: [1] -9.35% | [2] -25.5% | [3] -16.9% | [4] 43% | [5] -1.2% | [6] -23.3%

CCCCCC(=O)OCCOCCOC
inactive: [1] 33.7% | [2] -2.9% | [3] 29.6% | [4] 0.25% | [5] 2.25% | [6] 29.3%

O=C(CC1=NC2NN(c3ccccc3)C(=O)C2=C1CC(=O)C(c1ccccc1)c1ccccc1)C(c1ccccc1)c1ccccc1 (configuration not stated)
inactive: [1] 51.9% | [2] 17.9% | [3] 27.8% | [4] 32% | [5] 10.8% | [6] 48.5%

c1ccc(C2=NCC(c3ccccc3)(C3(c4ccccc4)SCCCS3)O2)cc1 (configuration not stated)
inactive: [1] 30.8% | [2] 5.15% | [3] 12.7% | [4] -13.8% | [5] -3.35% | [6] 6.55%

NC1c2ccccc2CCc2ccccc21
inactive: [1] 13.6% | [2] -13.7% | [3] 17.6% | [4] 3.55% | [5] 6.8% | [6] 6.8%

CC(=O)NCC(N)=S
inactive: [1] 5.85% | [2] -24.1% | [3] 0.65% | [4] -1.55% | [5] 5.3% | [6] 4%

Cc1cc(N)c(N=Cc2ccccc2[N+](=O)[O-])cc1C
inactive: [1] 26.2% | [2] 11.5% | [3] 39.8% | [4] -58.8% | [5] 24.8% | [6] 20.9%

O=C1CCCC(=O)c2c(O)ccc(O)c21
inactive: [1] 4.4% | [2] -4.15% | [3] 9.5% | [4] -3.4% | [5] 10.7% | [6] 5.65%

O=C(C(=O)c1ccco1)c1ccco1
inactive: [1] 64.1% | [2] -0.45% | [3] 34.1% | [4] -24.6% | [5] 21.1% | [6] 35%

O=C(c1cccc(Cl)c1)c1cccc(Cl)c1
inactive: [1] 1.2% | [2] -14.8% | [3] -0.9% | [4] 2.35% | [5] 5.15% | [6] -3.25%

CC(=O)OCCc1ccc2c(c1)OCO2
inactive: [1] -0.1% | [2] -11.8% | [3] 6.05% | [4] -30.9% | [5] -16.9% | [6] -6.15%

C/C=C1\C(=O)OC2CCN3CCC(COC(=O)C(C)(O)C(C)C1O)C23 (configuration not stated)
inactive: [1] 11.2% | [2] -7.65% | [3] -24.6% | [4] -13.7% | [5] -46.5% | [6] -60.2%
